# HepG2 viability: HepG2 cytotoxicity, counter-screen for TGF-b inhibitors | HepG2 CAGA-GFP viability, ATP luminescence, 18 h | actives 0.76% (n = 410,000) | Potency, µM (top dose mostly 46.1 µM), inactives show at the top dose activity change, negative = cytotoxicity, actives largely listed as cytotoxic
#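 HepG2 CAGA-GFP cells (1000/well, DMEM with 1% FBS) received compound, then TGF-beta at 500 pg/mL final, and were incubated 18 hours at 37 degrees C. Viability was read by CellTiter-Glo luminescence. Media-only wells were set as complete cell-killing and DMSO as no toxicity.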
# RORgamma inh: ROR gamma (mouse) transcription inhibition; actives 5.4% (n = 310,000); Potency, µM (top dose mostly 53.6 µM), for the others: top-dose activity change, negative = inhibition, usual class: inhibitors; Drosophila S2 Gal4-RORgamma UAS-luciferase reporter, 20 h; AID 2551; note: % is set by controls: 0 for no effect and ±100 for the full control effect; nearly all actives have a fitted effect of over 60% in size
# Target sequence (P51450 whole entry, looked up, the tested form may be a part): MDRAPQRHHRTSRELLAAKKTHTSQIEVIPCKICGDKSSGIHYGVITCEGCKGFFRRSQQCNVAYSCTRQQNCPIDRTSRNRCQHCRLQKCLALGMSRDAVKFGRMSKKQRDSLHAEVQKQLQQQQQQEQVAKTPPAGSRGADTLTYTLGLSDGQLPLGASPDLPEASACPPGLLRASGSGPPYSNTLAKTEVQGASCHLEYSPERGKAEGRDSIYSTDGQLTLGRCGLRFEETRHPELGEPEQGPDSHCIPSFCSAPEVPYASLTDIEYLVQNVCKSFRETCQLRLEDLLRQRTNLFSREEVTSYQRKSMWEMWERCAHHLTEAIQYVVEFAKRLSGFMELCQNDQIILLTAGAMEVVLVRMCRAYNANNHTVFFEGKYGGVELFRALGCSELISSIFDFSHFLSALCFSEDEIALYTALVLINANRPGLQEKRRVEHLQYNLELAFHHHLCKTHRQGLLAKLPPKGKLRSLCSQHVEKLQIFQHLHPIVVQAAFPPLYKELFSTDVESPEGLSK
#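 A Gal4/UAS one-hybrid system in insect cells: metallothionein-promoter Gal4–ROR gamma fusion plus Photinus luciferase reporter. Copper sulfate 700 uM final, 20 hr ambient incubation, luminescent detection after 10 min with reagent.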
# TGFb inhibitor: blocks TGF-b signaling; HepG2 CAGA-GFP TGF-b/SMAD3 reporter, GFP fluorescence, 18 h; TGF-beta stimulated, 500 pg/mL final; Potency, µM (series often up to 46.1 µM), inactives show top-dose activity, negative = inhibition, usual class: inhibitors; actives 1.2% (n = 410,000); AID 588855; note: % is set by controls: 0 for no effect and ±100 for the full control effect; nearly all actives have a fitted effect of over 65% in size
#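 Cell-based qHTS in HEPG2 carrying a CAGA-GFP Smad reporter; compounds added before 500 pg/mL final TGF-beta, 18 h incubation at 37 degrees C, GFP fluorescence quantified per cell by imaging cytometry.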
# ATXN2 expr inh: reduces ATXN2 reporter expression in HEK-293 cells | Potency, µM (top dose mostly 57 µM), for the others: at the highest dose activity change, negative = inhibition, actives largely listed as inhibitors | HEK-293 ATXN2-luciferase reporter, luminescence, 24 h | actives 0.72% (n = 360,000); note: % is set by controls: 0 for no effect and ±100 for the full control effect; nearly all actives have a fitted effect of over 55% in size
#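 qHTS (up to 57 uM final) was run with 24 h compound exposure of reporter cells at 37 °C. Each well was multiplexed: SteadyGlo luminescence measured ATXN2-luciferase expression after a fluorogenic Gly-Phe-AFC viability readout (25 uM final).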
# S2 tox: reduces viability in counter-screen for ATXN expression inhibitors. S2 cells (HEK-293 line with an ATXN2-luciferase reporter) viability, CellTiter-Fluor protease fluorescence, 24 h. Potency, µM (highest dose often 56.7 µM), usual class: cytotoxic. actives 0.49% (n = 400,000). AID 651635; note: nearly all actives have a fitted effect of over 40% in size
# VP16 counter: counter-screen for ROR gamma inhibitors: Gal4-VP16 reporter; Drosophila S2 Gal4-VP16 UAS-luciferase, luminescence, 20 h; Potency, µM (highest dose often 53.6 µM), inactives show at the highest dose activity, negative = inhibition, hits mostly inhibitors; actives 3.5% (n = 310,000);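 note: Gal4-VP16 expression switched on by copper sulfate through the metallothionein promoter; % is set by controls: 0 for no effect and ±100 for the full control effect; nearly all actives have a fitted effect of over 50% in size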
# * = called active by the depositor; i = inactive; ? = inconclusive; . = no result given. A selection: hits, their analogues and other compounds. The true share with any hit is near 6.1%. Calls come from the whole dose curve; as a rule, active = well fitted curve in the direction sought with a large enough effect; inconclusive = small, poorly fitted or top-dose-only effect, or another doubt; inactive = no such curve, though single readings can be large; an effect the other way counts as inactive or inconclusive. Potency is the fitted concentration of half-maximal effect.
SMILES,HepG2 viability,RORgamma inh,TGFb inhibitor,ATXN2 expr inh,S2 tox,VP16 counter
O=C(c1cccc(Cl)c1)N(Cc1cccc(F)c1)C1CCS(=O)(=O)C1 (stereo not given),-5%,.,-29%,.,.,.
Cc1ccc(CNC(=O)CSCc2nc(-c3cccc(C)c3)oc2C)cc1,-26%,.,?,.,.,.
Cc1ccc(O)c(Cc2cc(C)cc(Cc3cc(C)ccc3O)c2O)c1,-89%,.,22µM*,.,?,.
Cc1ccc(C2=NN(S(=O)(=O)c3ccccc3)C(c3ccco3)C2)cc1 (stereo not given),-16%,.,-23%,-22%,i,.
CC(/C=C/c1ccco1)=N\NC(=O)c1cc(Cl)ccc1O,-23%,8.9µM*,-7%,5%,?,?
Nc1nc(-c2ccccn2)nc(N)c1Cc1ccccc1F,-25%,6.3µM*,?,?,i,1%
CC(C(=O)O)c1ccc(N2Cc3ccccc3C2=O)cc1 (stereo not given),-45%,1.8µM*,-2%,?,i,4µM*
COc1ccc(-c2nnc3c4ccccc4c(-c4ccccc4)nn23)cc1,3%,.,-18%,.,.,.
O=C(CCCl)Nc1cccc2cccnc12,-90%,.,7.1µM*,.,.,.
O=C(c1ccco1)N1CCN(CCCCOc2cccc3ccccc23)CC1,7.9µM*,?,?,?,?,0%
O=C(COc1ccccc1Cl)OCc1cc(=O)n2nc(C3CCCCC3)sc2n1,3%,.,?,4%,i,.
NC(=O)C1O[C@@H](O)[C@H](O)[C@@H](O)[C@H]1O (stereo not given in full),.,-6%,.,.,.,-3%
Cc1ccc(C(=O)N/C(=C/c2ccc(-c3cc(C(F)(F)F)ccc3Cl)o2)C(=O)NCc2cccnc2)cc1,0%,64%,13µM*,-29%,i,-4%
CC(C)(C)n1ncc2c(=O)n(Cc3cccc(Oc4ccccc4)c3)cnc21,-3%,.,-18%,.,.,.
COC(=O)c1cc2oc3ccccc3c2n1Cc1c(C)cc(C)cc1C,-4%,.,.,.,.,.
Cc1c(CCOC(=O)C23CC4(C)CC(C)(CC(C)(C4)C2)C3)sc[n+]1CC(=O)c1ccccc1,20µM*,12%,10µM*,-20%,i,-12%
Cc1ccc(C(N)=S)c(C)c1,4%,20µM*,?,-4%,i,?
CCN1C(=O)CC(NNC(=O)c2ccc(Cl)cc2)C1=O (stereo not given),-1%,-8%,3%,.,.,-1%
COCc1nc2ccccc2n1Cc1ccc(C(C)(C)C)cc1,-59%,.,10µM*,2%,?,.
CCCOc1ccc(NC(=O)C2CC(=O)N/C(=N/N=C(C)/C=C/c3ccc(N(C)C)cc3)S2)cc1 (stereo not given),-14%,2.8µM*,-17%,40%,i,3.2µM*
COc1ccc(Cl)cc1NC(=O)N1CCN(Cc2cc(=O)n3nc(-c4ccccc4)sc3n2)CC1,-1%,.,-9%,5%,i,.
Cc1nc(/N=C\N(C)C)sc1C(=O)Nc1ccccc1,-2%,26%,0%,44%,i,-6%
O=C(Nc1nc2nccc(-c3ccccc3)n2n1)c1ccc(F)cc1,1%,11%,-3%,1%,i,-5%
CCOC(=O)c1c(S(=O)(=O)N2CCCC(C(=O)Nc3cccc(Cl)c3)C2)c(C)n(C)c1C (stereo not given),-26%,.,?,0%,i,.
Cn1nnc(NC(=S)NC(=O)Cc2ccccc2)n1,-3%,1.4µM*,-5%,-8%,i,11µM*
COc1cc(/C=N/Nc2ccc(Cl)c(C(=O)O)c2)ccc1OC(=O)c1ccco1,5%,-1%,-7%,?,i,1%
O=S(=O)(Nc1ccc(-c2csc(-c3ccccc3)n2)cc1)c1ccc(F)cc1,-109%,?,?,?,?,?
Cc1ccc(-n2[nH]c(C)c(/C=N/c3ccccn3)c2=O)cc1,10µM*,-8%,-15%,8%,i,0%
